# Measurements published in PubChem BioAssay (NCI).
# The panel holds about 83,000 compounds, 20% with a hit somewhere; the sample as a whole holds those more often.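 Each cell line was grown in a 96-well plate and treated with one concentration of compound for 48 hours. Values below 10 were considered active.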 Activity calls are given as the source filed them.
# Assays:
# Assay in all cases: NCI-60 one-dose screen, 48 h (100 = growth as untreated, 0 = no growth, -100 = all killed)
# [1] = test system: NCI-H23 lung; conditions: 10 µM unless noted
# [2] = test system: NCI-H226 lung; conditions: 10 µM unless noted
# [3] = test system: NCI-H322M lung; conditions: 10 µM unless noted
# [4] = test system: HOP-62 NSCLC; conditions: 10 µM unless noted
# [5] = test system: NCI-H460 lung; conditions: 10 µM unless noted
# [6] = test system: 786-0 renal; conditions: 10 µM unless noted
# [7] = test system: MDA-MB-231 breast; conditions: 10 µM unless noted
# [8] = test system: SF-268 CNS; conditions: 10 µM unless noted
# [9] = test system: SF-539 CNS; conditions: 10 µM unless noted
# [10] = test system: HCT-15 colon; conditions: 10 µM
# [11] = test system: U251 CNS; conditions: 10 µM unless noted
# [12] = test system: PC-3 prostate; conditions: 10 µM unless noted
# [13] = test system: SK-MEL-28 melanoma; conditions: 10 µM unless noted
# [14] = test system: SN12C renal; conditions: 10 µM unless noted
# [15] = test system: HS 578T breast; conditions: 10 µM unless noted
# [16] = test system: NCI/ADR-RES ovarian; conditions: 10 µM unless noted
# [17] = test system: SW-620 colon; conditions: 10 µM unless noted
# [18] = test system: MCF7 breast; conditions: 10 µM unless noted
# [19] = test system: HCT-116 colon; conditions: 10 µM unless noted
# [20] = test system: KM12 colon; conditions: 10 µM unless noted
SMILES,growth [1],growth [2],growth [3],growth [4],growth [5],growth [6],growth [7],growth [8],growth [9],growth [10],growth [11],growth [12],growth [13],growth [14],growth [15],growth [16],growth [17],growth [18],growth [19],growth [20]
C=CC(O)CN1CC1CC (centres undefined),99% (inactive),105% (inactive),106% (inactive),101% (inactive),100% (inactive),107% (inactive),113% (inactive),106% (inactive),98% (inactive),102% (inactive),93.8% (inactive),98.1% (inactive),105% (inactive),99% (inactive),97.3% (inactive),97.4% (inactive),92% (inactive),94.2% (inactive),104% (inactive),106% (inactive)
Nc1ccc([N+](=O)[O-])c2c1Oc1ccccc1O2,94.3% (inactive),87.4% (inactive),93.9% (inactive),90.9% (inactive),111% (inactive),82.7% (inactive),97% (inactive),107% (inactive),89.7% (inactive),87.8% (inactive),90.2% (inactive),101% (inactive),116% (inactive),98% (inactive),100% (inactive),99.4% (inactive),104% (inactive),101% (inactive),99.7% (inactive),99.8% (inactive)
O=c1[nH]c2cc(Cl)ccc2n1C1CCN(CCCC(c2ccc(F)cc2)c2ccc(F)cc2)CC1,59.7% (inactive),126% (inactive),78.1% (inactive),67.2% (inactive),-49.2% (active),11.5% (inactive),29.2% (inactive),24.8% (inactive),15.5% (inactive),-30.3% (active),29.4% (inactive),7.82% (active),-90.8% (active),20.1% (inactive),-80.6% (active),51.9% (inactive),-80.7% (active),-32.4% (active),3.23% (active),-94.6% (active)
COc1ccccc1N1CCN(CCc2c[nH]c3cc4c(cc23)OCO4)CC1,71.9% (inactive),79.3% (inactive),72.1% (inactive),63.2% (inactive),51.6% (inactive),79% (inactive),79.8% (inactive),91.6% (inactive),77.8% (inactive),68% (inactive),85.4% (inactive),58.4% (inactive),94.2% (inactive),68.4% (inactive),69.5% (inactive),86% (inactive),88.6% (inactive),78.7% (inactive),42.5% (inactive),84% (inactive)
OC1(c2ccc(Cl)cc2Cl)c2ccccc2C2=NCCN21 (centres undefined),88.5% (inactive),71.3% (inactive),98.6% (inactive),78.7% (inactive),105% (inactive),87.9% (inactive),85.2% (inactive),103% (inactive),102% (inactive),101% (inactive),89.5% (inactive),79% (inactive),111% (inactive),92.4% (inactive),77.7% (inactive),96.3% (inactive),92.7% (inactive),96.4% (inactive),78.8% (inactive),101% (inactive)
CC(=O)Oc1ccc(Cl)cc1,94.2% (inactive),91.3% (inactive),106% (inactive),87.8% (inactive),101% (inactive),99.5% (inactive),95.8% (inactive),83.6% (inactive),89.1% (inactive),95.1% (inactive),97.8% (inactive),91.3% (inactive),89.5% (inactive),94.6% (inactive),90.3% (inactive),99.1% (inactive),89.9% (inactive),87.4% (inactive),95.3% (inactive),86.3% (inactive)
O=C(CC1(O)C(=O)Nc2ccc(F)cc21)c1ccc(C(=O)NCC2CCC3(CC2)OOC2(CCCCC2)OO3)cc1 (centres undefined),34.9% (inactive),69.3% (inactive),94.6% (inactive),-14.4% (active),21.7% (inactive),-78.5% (active),41.5% (inactive),63.4% (inactive),7.74% (active),74.1% (inactive),15.3% (inactive),44.2% (inactive),78.5% (inactive),51.4% (inactive),73.8% (inactive),80% (inactive),61.1% (inactive),60.9% (inactive),69.7% (inactive),32.5% (inactive)
O=C(CCl)NCNC(=O)CCl,97.8% (inactive),112% (inactive),100% (inactive),97.2% (inactive),103% (inactive),107% (inactive),99.7% (inactive),98.1% (inactive),101% (inactive),91.4% (inactive),87.9% (inactive),86.4% (inactive),93.7% (inactive),97.7% (inactive),96.8% (inactive),103% (inactive),100% (inactive),85.1% (inactive),92.1% (inactive),104% (inactive)
COC(=O)C(=[N+]=[N-])C(=O)OC,98.1% (inactive),99.2% (inactive),103% (inactive),103% (inactive),106% (inactive),98.3% (inactive),113% (inactive),106% (inactive),103% (inactive),105% (inactive),104% (inactive),92.3% (inactive),105% (inactive),98% (inactive),121% (inactive),108% (inactive),100% (inactive),88.3% (inactive),94.2% (inactive),110% (inactive)
C[C@@H]1CC[C@@H]2[C@@H]1[C@H](OC(=O)/C=C/C1CCCCC1)[C@]1(C3CCCCC3)C[C@@H](OC(=O)CO)[C@@]2(C)O1,71.5% (inactive),56.9% (inactive),85.6% (inactive),69.7% (inactive),64.2% (inactive),-10.1% (active),61.5% (inactive),39.6% (inactive),95.9% (inactive),48.4% (inactive),60.2% (inactive),31.1% (inactive),74.5% (inactive),31.2% (inactive),-28.1% (active),12.2% (inactive),66.4% (inactive),40.2% (inactive),39.6% (inactive),56% (inactive)
CC(=O)[O][Hg][c]1ccccc1,-84.5% (active),81.9% (inactive),40.1% (inactive),-87.9% (active),-52.1% (active),-96.4% (active),-54.8% (active),-86.4% (active),-53.6% (active),-65.5% (active),–,-57.8% (active),-88.4% (active),-90.5% (active),16.4% (inactive),-39.1% (active),-92.9% (active),-75.2% (active),-88% (active),-95.3% (active)
Oc1ccc(O)c2c1C1(Cl)C(Cl)=C(Cl)C2(Cl)C1(Cl)Cl,59.3% (inactive),59% (inactive),33.1% (inactive),47.4% (inactive),55.3% (inactive),69.1% (inactive),41.3% (inactive),44.7% (inactive),68.2% (inactive),45.3% (inactive),51.6% (inactive),42.4% (inactive),67.9% (inactive),56.4% (inactive),55.6% (inactive),40.5% (inactive),56.9% (inactive),38.9% (inactive),28.4% (inactive),34.6% (inactive)
O=C(CCCN1CCC2(CC1)C(=O)NCN2c1ccc(F)cc1)c1ccc(F)cc1,98.2% (inactive),78.4% (inactive),90% (inactive),95.9% (inactive),96.8% (inactive),101% (inactive),98.1% (inactive),112% (inactive),93.2% (inactive),105% (inactive),102% (inactive),101% (inactive),118% (inactive),98% (inactive),133% (inactive),97.9% (inactive),106% (inactive),85.9% (inactive),88.6% (inactive),108% (inactive)
O=C(c1cccs1)C1NO[N+]([O-])=C1c1cccs1 (centres undefined),4.55% (active),-0.733% (active),110% (inactive),89.6% (inactive),82.3% (inactive),0.474% (active),86.2% (inactive),109% (inactive),36.3% (inactive),64.9% (inactive),64% (inactive),57.1% (inactive),65.8% (inactive),73.4% (inactive),83% (inactive),47.5% (inactive),-91.9% (active),81.8% (inactive),25.6% (inactive),74.8% (inactive)
O=C(O)c1[nH]c(=O)[nH]c(=O)c1F,93% (inactive),86.2% (inactive),92.5% (inactive),124% (inactive),47.9% (inactive),105% (inactive),108% (inactive),86.7% (inactive),82.5% (inactive),93.6% (inactive),87.2% (inactive),95.6% (inactive),94.7% (inactive),96.3% (inactive),123% (inactive),95% (inactive),72.7% (inactive),109% (inactive),79.3% (inactive),69.3% (inactive)
[Cl][Hg][n]1cnc2c(Cl)c(Cl)c(Cl)cc21,101% (inactive),119% (inactive),93.4% (inactive),109% (inactive),98.1% (inactive),112% (inactive),108% (inactive),88% (inactive),101% (inactive),100% (inactive),78.2% (inactive),88.7% (inactive),107% (inactive),102% (inactive),79.5% (inactive),104% (inactive),114% (inactive),78.3% (inactive),103% (inactive),97.8% (inactive)
